We go through 37 compounds from PubChem BioAssay AID504773 (Broad Institute, 2011).

Entries with a potency or affinity are not part of this list. Active and inactive are the calls of the source.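 The calls were made as follows: active = polarization signal falls with dose and the fitted half-maximal concentration is at or below ten times the sample's top valid dose; inconclusive = flat curve at 30 to 70% inhibition, or poor fit; inactive = signal rises, flat within 30%, or potency beyond limit.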

The target in the assay is Golgi-associated PDZ and coiled-coil motif-containing protein (Homo sapiens) (UniProt Q9HD26). Description: CAL PDZ peptide-binding inhibitors, dose response, biochemical, fluorescence polarization, Cerulean-tagged CAL PDZ, cherry-picks (AID 504773).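 Also: 0% = DMSO neutral wells and -100% = excess unlabeled competitor peptide wells.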 The settings on record: 1 h; series mostly up to 50 µM; activity change, negative = inhibition: at the top concentration.
Turning to `C/C(CC(=O)Nc1ccc(C)c(Cl)c1)=N\NC(=O)Cc1cnc(N)s1`, the “activity change, negative = inhibition” value is 14.7% (inactive).

For the compound `O=C(Nc1nccs1)c1ccc(F)c(S(=O)(=O)N2CCOCC2)c1`, the “activity change, negative = inhibition” value is 23.6% (inactive).

In the case of `O=C(NC1CCCCCCC1)c1cc([N+](=O)[O-])ccc1Cl`, the “activity change, negative = inhibition” value was 8.36% (inactive).

Regarding `COc1cc(NS(=O)(=O)c2ccc(NC(=S)Nc3ccccc3)cc2)nc(OC)n1`, the “activity change, negative = inhibition” value is -0.366% (inactive).

Regarding `Cc1ccc(NC(=O)CN(C)C(=S)NC2CC2)cc1`, the “activity change, negative = inhibition” value is -2.76% (inactive).

On to `COc1ccc(-c2nc3ccccc3o2)cc1OC`, for which the “activity change, negative = inhibition” value was -10.8% (inactive).

Turning to `COc1ccc(Br)c(C(=O)NC2CCCC2)c1`, the “activity change, negative = inhibition” value is 18.1% (inactive).

As to `C=CCN1C(=O)/C(=C/c2ccsc2)SC1=S`, the “activity change, negative = inhibition” value was -19.4% (inactive).

As for `CCOC(=O)c1ccc(N=C2SC(C(=O)NC)CC(=O)N2Cc2ccc(F)cc2)cc1` (configuration not stated), the “activity change, negative = inhibition” value is 10.4% (inactive).

With `O=C(NCc1ccccc1)c1cc2ccc(O)cc2oc1=O`, the “activity change, negative = inhibition” value was -30.7% (inactive).

`Cc1ccc(Cl)c2c(N=Nc3ccccc3)c(O)[nH]c12`: the “activity change, negative = inhibition” value is 19% (inactive).

With `O=C(NCc1cccnc1)c1ccc(Cn2c(=S)[nH]c3ccc(Br)cc3c2=O)cc1`, the “activity change, negative = inhibition” value was 2.36% (inactive).

On to `O=C(c1c(Cl)cccc1Cl)N1CCCCCC1`, for which the “activity change, negative = inhibition” value is -14.2% (inactive).

As for `CCCC(=O)OCC(=O)Nc1ccccc1C#N`, the “activity change, negative = inhibition” value is 2.59% (inactive).

On to `Cc1ccccc1N1CCN(S(=O)(=O)c2ccccc2)CC1`, for which the “activity change, negative = inhibition” value is 5.45% (inactive).

For the compound `O=C(CCN1C(=O)c2ccccc2C1=O)CN1CCOCC1`, the “activity change, negative = inhibition” value was -18.3% (inactive).

Take `COc1cccc(NC(=O)N2CCCCCC2)c1`: the “activity change, negative = inhibition” value is 21.9% (inactive).

Regarding `Cc1c(Cl)c(C(=O)N2CCCC2)nn1C`, the “activity change, negative = inhibition” value was -31.7% (inactive).

As for `COc1ccc(/C=C2\N=C(c3ccc(C)cc3)OC2=O)cc1`, the “activity change, negative = inhibition” value is -21.2% (inactive).

Take `CC(=O)Nc1cccc(NC(=O)CSc2nnc(NC(=O)c3ccco3)s2)c1`: the “activity change, negative = inhibition” value was 14.6% (inactive).

On to `O=C(CN1C(=O)NC2(CCCC2)C1=O)Nc1ccc(F)c(F)c1F`, for which the “activity change, negative = inhibition” value is -17.6% (inactive).

Regarding `CC(CN1CCCC1)OC(=O)C(c1ccccc1)c1ccccc1` (configuration not stated), the “activity change, negative = inhibition” value is -30.8% (inactive).

Consider `Cc1ccnc2nc(C(=O)OCCOc3ccc(F)cc3)nn12`, for which the “activity change, negative = inhibition” value was -16.9% (inactive).

With `CCn1ncc(Br)c1C(=O)Nc1cccc(F)c1`, the “activity change, negative = inhibition” value was 14.7% (inactive).

Turning to `COc1ccc(/C=N/NC(=O)c2cccc(C(F)(F)F)c2)cc1`, the “activity change, negative = inhibition” value is 19.1% (inactive).

In the case of `C=CCOc1ccc2ccccc2c1CNn1cn[nH]c1=S`, the “activity change, negative = inhibition” value is 33% (inactive).

Consider `Cc1ccc(CN(C(=O)c2ccco2)C(C(=O)NC2CCCC2)c2cccnc2)cc1` (configuration not stated), for which the “activity change, negative = inhibition” value was 20.8% (inactive).

As to `COc1ccc(N2CCN(C3CCCN(Cc4ccc(F)cc4)C3)CC2)cc1` (configuration not stated), the “activity change, negative = inhibition” value is 20% (inactive).

As for `CS(=O)(=O)c1ccc2nc(NC(=O)CN3C(=O)C4CC=CCC4C3=O)sc2c1` (configuration not stated), the “activity change, negative = inhibition” value is 7.85% (inactive).

For `CC(C)(C)c1nn(-c2ccccc2)c2[nH]c(=O)c(C=O)cc12`, the “activity change, negative = inhibition” value is -49.3% (inactive).

Consider `COc1cc(S(=O)(=O)n2nc(C)cc2C)ccc1Cl`, for which the “activity change, negative = inhibition” value is -59% (inactive).

Turning to `O=C(NCc1ccccc1)C1CCCN(c2nc3ccsc3c(=O)s2)C1` (configuration not stated), the “activity change, negative = inhibition” value is 16.3% (inactive).

Take `CN(C(=O)CC1C(=O)NCCN1CC(c1ccccc1)c1ccccc1)C(C1CC1)C1CC1` (configuration not stated): the “activity change, negative = inhibition” value was -16% (inactive).

In the case of `Brc1cccc(CNCC2CCCO2)c1` (configuration not stated), the “activity change, negative = inhibition” value was 5.13% (inactive).

As for `O=C(Nc1ccc(Cl)cc1)c1ccc(CN2CCc3ccccc3C2)cc1`, the “activity change, negative = inhibition” value is -19.8% (inactive).

With `Cn1c(=O)c2c(ncn2CC(=O)Nc2nc(-c3ccccc3Cl)cs2)n(C)c1=O`, the “activity change, negative = inhibition” value was 6.53% (inactive).

For the compound `Cc1ccc(S(=O)(=O)N2CCN(CCC#N)CC2)cc1`, the “activity change, negative = inhibition” value was 9.54% (inactive).
